Assay results published in PubChem BioAssay AID1159580 (chemical genetic matrix, 2015).
Where “and” joins values, the source holds several entries; their conditions need not be identical. Identical values can stand only once. The whole screen tested about 5,500 compounds, of which about 2,000 (36%) were called active. Another 18% or so got no clear call; they are omitted. Cut-off read from the data, not from the text of the source: active = normalized growth mostly below about 0.91 (no sharp cut-off); inconclusive = no clear call, values can overlap the other calls; inactive = mostly above about 0.92. The list shows a part of the results.

Assay: chemical genetic growth profiling, strain panel (AID 1159580);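 note: tested at 20 µM; growth read once vehicle control cultures reached saturation at 30 °C; 1 = growth at the plate median or of vehicle wells; lower values mean less growth of the strain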
Details: S. cerevisiae deletion strains, growth OD

Measured: normalized growth

Oc1c(Cl)cc(Cl)cc1Sc1cc(Cl)cc(Cl)c1O
active: locus YAL021C, strain ccr4, stronger effect = lower value 0.067 | locus YAL026C, strain drs2, stronger effect = lower value 0.0634 | locus YAL030W, strain snc1, stronger effect = lower value 0.0557 | locus YBL061C, strain skt5, stronger effect = lower value 0.0575 | locus YBR009C, strain hhf1, stronger effect = lower value 0.061 | locus YBR023C, strain chs3, stronger effect = lower value 0.0607 | locus YBR171W, strain sec66, stronger effect = lower value 0.077 | locus YBR231C, strain swc5, stronger effect = lower value 0.0615 | locus YBR279W, strain paf1, stronger effect = lower value 0.0577 | locus YCL011C, strain gbp2, stronger effect = lower value 0.0589 | locus YCL016C, strain dcc1, stronger effect = lower value 0.064 | locus YCL069W, strain vba3, stronger effect = lower value 0.0603 | locus YCR088W, strain abp1, stronger effect = lower value 0.0604 | locus YDL005C, strain med2, stronger effect = lower value 0.0721 | locus YDL040C, strain nat1, stronger effect = lower value 0.0555 | locus YDR001C, strain nth1, stronger effect = lower value 0.0578 | locus YDR069C, strain doa4, stronger effect = lower value 0.0618 | locus YDR137W, strain rgp1, stronger effect = lower value 0.09 | locus YDR159W, strain sac3, stronger effect = lower value 0.0888 | locus YDR195W, strain ref2 0.123 | locus YDR297W, strain sur2, stronger effect = lower value 0.0581 | locus YDR334W, strain swr1, stronger effect = lower value 0.0632 | locus YDR335W, strain msn5, stronger effect = lower value 0.0596 | locus YDR392W, strain spt3, stronger effect = lower value 0.081 | locus YEL003W, strain gim4, stronger effect = lower value 0.0535 | locus YEL037C, strain rad23, stronger effect = lower value 0.0573 | locus YEL061C, strain CIN8 (second series), stronger effect = lower value 0.0607 | locus YER015W, strain faa2, stronger effect = lower value 0.0587 | locus YER016W, strain bim1, stronger effect = lower value 0.0576 | locus YER111C, strain swi4, stronger effect = lower value 0.0718 | locus YER155C, strain BEM2 (second series), stronger effect = lower value 0.0937 | locus YFR010W, strain ubp6, stronger effect = lower value 0.0679 | locus YGL167C, strain pmr1, stronger effect = lower value 0.0712 | locus YGL173C, strain kem1, stronger effect = lower value 0.0685 | locus YGL227W, strain vid30, stronger effect = lower value 0.0624 | locus YGL240W, strain doc1, stronger effect = lower value 0.0755 | locus YGL253W, strain hxk2, stronger effect = lower value 0.0537 | locus YHR013C, strain ard1, stronger effect = lower value 0.105 | locus YHR027C, strain rpn1, stronger effect = lower value 0.0591 | locus YHR079C, strain IRE1, stronger effect = lower value 0.129 | locus YHR142W, strain chs7, stronger effect = lower value 0.0784 | locus YJL092W, strain hpr5, stronger effect = lower value 0.0598 | locus YJL095W, strain BCK1 (second series), stronger effect = lower value 0.0564 | locus YJL115W, strain asf1, stronger effect = lower value 0.0719 | locus YJL129C, strain trk1, stronger effect = lower value 0.0818 | locus YJL154C, strain vps35, stronger effect = lower value 0.0607 | locus YJL164C, strain tpk1, stronger effect = lower value 0.0913 | locus YJL166W, strain qcr8, stronger effect = lower value 0.0591 | locus YJR066W, strain TOR1, stronger effect = lower value 0.00096 | locus YKL160W, strain elf1, stronger effect = lower value 0.0607 | locus YKR026C, strain gcn3, stronger effect = lower value 0.0616 | locus YKR091W, strain srl3, stronger effect = lower value 0.0572 | locus YLL001W, strain dnm1, stronger effect = lower value 0.0641 | locus YLL026W, stronger effect = lower value 0.0559 | locus YLL041C, strain sdh2, stronger effect = lower value 0.0561 | locus YLR027C, strain aat2, stronger effect = lower value 0.0575 | locus YLR113W, strain HOG1, stronger effect = lower value 0.152 | locus YLR221C, strain rsa3, stronger effect = lower value 0.0589 | locus YLR258W, strain gsy2, stronger effect = lower value 0.0608 | locus YLR262C, strain YPT6 (second series), stronger effect = lower value 0.0722 | locus YLR320W, strain mms22, stronger effect = lower value 0.0755 | locus YLR342W, strain FKS1, stronger effect = lower value 0.0628 | locus YLR357W, strain rsc2, stronger effect = lower value 0.119 | locus YLR370C, strain arc18, stronger effect = lower value 0.0603 | locus YLR384C, strain iki3, stronger effect = lower value 0.0584 | locus YML120C, strain ndi1, stronger effect = lower value 0.0563 | locus YMR058W, strain fet3, stronger effect = lower value 0.0603 | locus YMR125W, strain sto1, stronger effect = lower value 0.0858 | locus YMR129W, stronger effect = lower value 0.0578 | locus YMR205C, strain PFK2, stronger effect = lower value 0.0864 | locus YMR231W, strain pep5, stronger effect = lower value 0.0649 | locus YNL071W, strain lat1, stronger effect = lower value 0.0603 | locus YNL183C, strain NPR1, stronger effect = lower value -0.00055 | locus YNL209W, strain ssb2, stronger effect = lower value 0.0572 | locus YNL248C, strain rpa49, stronger effect = lower value 0.0762 | locus YNL322C, strain KRE1 (second series), stronger effect = lower value 0.0643 | locus YNR049C, strain mso1, stronger effect = lower value 0.0565 | locus YOR001W, strain rrp6, stronger effect = lower value 0.0689 | locus YOR070C, strain gyp1, stronger effect = lower value 0.0566 | locus YOR080W, strain dia2, stronger effect = lower value 0.0627 | locus YOR083W, strain WHI5, stronger effect = lower value 0.0603 | locus YOR106W, strain vam3, stronger effect = lower value 0.0687 | locus YOR231W, strain MKK1, stronger effect = lower value 0.118 | locus YOR265W, strain rbl2, stronger effect = lower value 0.0558 | locus YOR270C, strain vph1, stronger effect = lower value 0.113 | locus YOR290C, strain snf2, stronger effect = lower value 0.0666 | locus YPL051W, strain arl3, stronger effect = lower value 0.0608 | locus YPL078C, strain atp4, stronger effect = lower value 0.0682 | locus YPL106C, strain sse1, stronger effect = lower value 0.111 | locus YPL240C, strain hsp82, stronger effect = lower value 0.0577 | locus YPL256C, strain CLN2, stronger effect = lower value 0.147
0.99 (inactive) and 0.152 (active): locus YHR030C, strain SLT2, stronger effect = lower value
0.951 (inactive) and 0.106 (active): locus YJL095W, strain BCK1, stronger effect = lower value
inactive: locus YBR021W, strain FUR4, stronger effect = lower value 0.989 | locus YBR229C, strain ROT2, stronger effect = lower value 0.998 | locus YCL029C, strain bik1, stronger effect = lower value 0.964 | locus YDL035C, strain GPR1, stronger effect = lower value 1.05 | locus YDL074C, strain BRE1, stronger effect = lower value 0.979 | locus YDL101C, strain DUN1, stronger effect = lower value 0.978 | locus YDL185W, strain tfp1, stronger effect = lower value 0.966 | locus YDL192W, strain arf1, stronger effect = lower value 0.992 | locus YDR101C, strain arx1, stronger effect = lower value 0.978 | locus YDR150W, strain NUM1, stronger effect = lower value 0.982 | locus YDR162C, strain NBP2, stronger effect = lower value 1.01 | locus YDR318W, strain mcm21, stronger effect = lower value 0.98 | locus YDR388W, stronger effect = lower value 0.983 | locus YDR502C, strain sam2, stronger effect = lower value 0.985 | locus YEL061C, strain CIN8, stronger effect = lower value 0.988 | locus YER110C, stronger effect = lower value 0.964 | locus YER155C, strain BEM2, stronger effect = lower value 0.985 | locus YER167W, strain BCK2, stronger effect = lower value 0.996 | locus YGL078C, strain dbp3, stronger effect = lower value 0.984 | locus YGL086W, strain mad1, stronger effect = lower value 0.995 | locus YGL248W, strain PDE1, stronger effect = lower value 0.981 | locus YGR078C, strain PAC10, stronger effect = lower value 0.981 | locus YGR135W, strain pre9, stronger effect = lower value 0.98 | locus YGR229C, strain SMI1, stronger effect = lower value 1.02 | locus YGR252W, strain gcn5, stronger effect = lower value 1.03 | locus YHR079C, strain IRE1 (second series), stronger effect = lower value 0.966 | locus YHR094C, strain hxt1, stronger effect = lower value 0.976 | locus YHR129C, strain ARP1, stronger effect = lower value 0.994 | locus YHR200W, strain rpn10, stronger effect = lower value 0.97 | locus YIL066C, strain RNR3, stronger effect = lower value 1.01 | locus YIL073C, strain SPO22, stronger effect = lower value 0.942 | locus YIL125W, strain kgd1, stronger effect = lower value 0.996 | locus YIR030C, strain dcg1, stronger effect = lower value 1.01 | locus YJL134W, strain LCB3, stronger effect = lower value 0.989 | locus YJL168C, strain set2, stronger effect = lower value 0.984 | locus YJL187C, strain SWE1 (second series), stronger effect = lower value 0.969 | locus YJR043C, strain POL32, stronger effect = lower value 1.05 | locus YJR075W, strain HOC1, stronger effect = lower value 0.962 | locus YKL009W, strain mrt4, stronger effect = lower value 0.956 | locus YKL068W, stronger effect = lower value 0.978 | locus YKL085W, strain MDH1 (second series), stronger effect = lower value 0.973 | locus YKL085W, strain MDH1, stronger effect = lower value 0.973 | locus YKR001C, strain vps1, stronger effect = lower value 1.01 | locus YLR039C, strain RIC1, stronger effect = lower value 0.945 | locus YLR058C, strain SHM2, stronger effect = lower value 0.984 | locus YLR102C, strain apc9, stronger effect = lower value 0.962 | locus YLR262C, strain YPT6, stronger effect = lower value 1 | locus YLR268W, strain sec22, stronger effect = lower value 0.976 | locus YLR330W, strain CHS5, stronger effect = lower value 0.995 | locus YLR342W, strain FKS1 (second series), stronger effect = lower value 1.05 | locus YLR371W, strain rom2, stronger effect = lower value 0.994 | locus YLR418C, strain cdc73, stronger effect = lower value 0.979 | locus YML016C, strain PPZ1, stronger effect = lower value 0.991 | locus YML032C, strain rad52, stronger effect = lower value 0.986 | locus YML124C, strain tub3, stronger effect = lower value 0.989 | locus YMR078C, strain ctf18, stronger effect = lower value 0.989 | locus YMR223W, strain ubp8, stronger effect = lower value 0.991 | locus YMR307W, strain GAS1, stronger effect = lower value 1.17 | locus YNL067W, strain RPL9B, stronger effect = lower value 0.941 | locus YNL233W, strain BNI4, stronger effect = lower value 0.966 | locus YNL250W, strain rad50, stronger effect = lower value 0.98 | locus YNL271C, strain bni1, stronger effect = lower value 0.996 | locus YNL298W, strain CLA4, stronger effect = lower value 0.967 | locus YNL307C, strain MCK1, stronger effect = lower value 0.975 | locus YNR052C, strain pop2, stronger effect = lower value 0.982 | locus YOL006C, strain TOP1, stronger effect = lower value 0.921 | locus YOL012C, strain htz1 0.709 | locus YOL147C, strain pex11, stronger effect = lower value 0.975 | locus YOR061W, strain CKA2, stronger effect = lower value 0.994 | locus YOR069W, strain VPS5, stronger effect = lower value 0.989 | locus YOR136W, strain idh2, stronger effect = lower value 0.978 | locus YOR144C, strain elg1, stronger effect = lower value 0.993 | locus YOR184W, strain ser1, stronger effect = lower value 0.979 | locus YOR316C, strain cot1, stronger effect = lower value 0.97 | locus YPL055C, strain LGE1, stronger effect = lower value 0.973 | locus YPL241C, strain CIN2, stronger effect = lower value 0.984 | locus YPR119W, strain clb2, stronger effect = lower value 0.985 | locus YPR141C, strain kar3, stronger effect = lower value 0.979 | locus YPR163C, strain tif3, stronger effect = lower value 0.983 | locus YPR167C, strain met16, stronger effect = lower value 0.986 | strain wtn01, stronger effect = lower value 0.995
